# Six1-Eya2 inh = blocks human Six1 binding to Eya2; AlphaScreen GST-Six1/His-Eya2 binding, biochemical; active compounds read low; activity change, % (no concentration beside the values); 360,000 compounds, 0.56% hits; AID 651725; note: % is set by controls: 0 for no effect and ±100 for the full control effect
#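 GST-Six1 + His-Eya2 (5X stock: 250/500 nM); Tris pH 8.0, 300 mM NaCl, 0.05% BSA, 0.02% Tween 20; GSH donor/Ni acceptor beads; 1 h 37 °C dark; AlphaScreen readout.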
# GLS inh = glutaminase GLS (human) inhibition. GLS enzymatic activity, qHTS titration. O94925. Potency, µM (series often up to 45.5 µM), without a hit: top-dose activity change, negative = inhibition, hits mostly inhibitors. 410,000 compounds, 0.21% hits. AID 624170; active = well fitted inhibition curve with a large enough effect; inconclusive = small, poorly fitted or top-dose-only effect, or another doubt; inactive = no such curve, though single readings can be large or run the other way; note: potency is the fitted concentration of half-maximal effect; % is set by controls: 0 for no effect and ±100 for the full control effect
#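 Glutamate formation by hKGA was monitored fluorometrically using coupled glutamate oxidase, HRP and Amplex Red. Substrate was added as 1 mM L-glutamine solution; incubation was 30 min at RT after an initial read.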
# Menin MLL FP FL = inhibitors of human menin-MLL interaction, wild-type MLL peptide. Fluorescence polarization, fluorescein-MLL peptide displacement from menin. FP activity change, % at 61.4 µM. 290,000 tested, under 10 active. AID 1766; active = well fitted curve in the direction sought with a large enough effect in the polarisation, not every such curve was filed as active; inconclusive = small, poorly fitted or top-dose-only effect, or effect the other way, or a change in a side signal; inactive = no such curve, though single readings can be large or run the other way; the % refers to the polarisation; note: % of control where 0% means no effect
# MLL CXXC-DNA inh = blocks binding of human MLL CXXC domain to DNA; Q03164; MLL-CXXC / FITC-HOXA9 DNA fluorescence polarization; Potency, µM (doses to about 115 µM), inactives show top-dose activity change, negative = inhibition, hits mostly inhibitors; 290,000 compounds, 0.037% hits; AID 2662; active = well fitted inhibition curve with a large enough effect in the polarisation, with a control signal flat, not every such curve was filed as active; inconclusive = small, poorly fitted or top-dose-only effect, or effect the other way, or a change in a side signal; inactive = no such curve, though single readings can be large or run the other way; the % refers to the polarisation; note: potency is the fitted concentration of half-maximal effect
# Target sequence (Q03164 whole entry, looked up, the tested form may be a part): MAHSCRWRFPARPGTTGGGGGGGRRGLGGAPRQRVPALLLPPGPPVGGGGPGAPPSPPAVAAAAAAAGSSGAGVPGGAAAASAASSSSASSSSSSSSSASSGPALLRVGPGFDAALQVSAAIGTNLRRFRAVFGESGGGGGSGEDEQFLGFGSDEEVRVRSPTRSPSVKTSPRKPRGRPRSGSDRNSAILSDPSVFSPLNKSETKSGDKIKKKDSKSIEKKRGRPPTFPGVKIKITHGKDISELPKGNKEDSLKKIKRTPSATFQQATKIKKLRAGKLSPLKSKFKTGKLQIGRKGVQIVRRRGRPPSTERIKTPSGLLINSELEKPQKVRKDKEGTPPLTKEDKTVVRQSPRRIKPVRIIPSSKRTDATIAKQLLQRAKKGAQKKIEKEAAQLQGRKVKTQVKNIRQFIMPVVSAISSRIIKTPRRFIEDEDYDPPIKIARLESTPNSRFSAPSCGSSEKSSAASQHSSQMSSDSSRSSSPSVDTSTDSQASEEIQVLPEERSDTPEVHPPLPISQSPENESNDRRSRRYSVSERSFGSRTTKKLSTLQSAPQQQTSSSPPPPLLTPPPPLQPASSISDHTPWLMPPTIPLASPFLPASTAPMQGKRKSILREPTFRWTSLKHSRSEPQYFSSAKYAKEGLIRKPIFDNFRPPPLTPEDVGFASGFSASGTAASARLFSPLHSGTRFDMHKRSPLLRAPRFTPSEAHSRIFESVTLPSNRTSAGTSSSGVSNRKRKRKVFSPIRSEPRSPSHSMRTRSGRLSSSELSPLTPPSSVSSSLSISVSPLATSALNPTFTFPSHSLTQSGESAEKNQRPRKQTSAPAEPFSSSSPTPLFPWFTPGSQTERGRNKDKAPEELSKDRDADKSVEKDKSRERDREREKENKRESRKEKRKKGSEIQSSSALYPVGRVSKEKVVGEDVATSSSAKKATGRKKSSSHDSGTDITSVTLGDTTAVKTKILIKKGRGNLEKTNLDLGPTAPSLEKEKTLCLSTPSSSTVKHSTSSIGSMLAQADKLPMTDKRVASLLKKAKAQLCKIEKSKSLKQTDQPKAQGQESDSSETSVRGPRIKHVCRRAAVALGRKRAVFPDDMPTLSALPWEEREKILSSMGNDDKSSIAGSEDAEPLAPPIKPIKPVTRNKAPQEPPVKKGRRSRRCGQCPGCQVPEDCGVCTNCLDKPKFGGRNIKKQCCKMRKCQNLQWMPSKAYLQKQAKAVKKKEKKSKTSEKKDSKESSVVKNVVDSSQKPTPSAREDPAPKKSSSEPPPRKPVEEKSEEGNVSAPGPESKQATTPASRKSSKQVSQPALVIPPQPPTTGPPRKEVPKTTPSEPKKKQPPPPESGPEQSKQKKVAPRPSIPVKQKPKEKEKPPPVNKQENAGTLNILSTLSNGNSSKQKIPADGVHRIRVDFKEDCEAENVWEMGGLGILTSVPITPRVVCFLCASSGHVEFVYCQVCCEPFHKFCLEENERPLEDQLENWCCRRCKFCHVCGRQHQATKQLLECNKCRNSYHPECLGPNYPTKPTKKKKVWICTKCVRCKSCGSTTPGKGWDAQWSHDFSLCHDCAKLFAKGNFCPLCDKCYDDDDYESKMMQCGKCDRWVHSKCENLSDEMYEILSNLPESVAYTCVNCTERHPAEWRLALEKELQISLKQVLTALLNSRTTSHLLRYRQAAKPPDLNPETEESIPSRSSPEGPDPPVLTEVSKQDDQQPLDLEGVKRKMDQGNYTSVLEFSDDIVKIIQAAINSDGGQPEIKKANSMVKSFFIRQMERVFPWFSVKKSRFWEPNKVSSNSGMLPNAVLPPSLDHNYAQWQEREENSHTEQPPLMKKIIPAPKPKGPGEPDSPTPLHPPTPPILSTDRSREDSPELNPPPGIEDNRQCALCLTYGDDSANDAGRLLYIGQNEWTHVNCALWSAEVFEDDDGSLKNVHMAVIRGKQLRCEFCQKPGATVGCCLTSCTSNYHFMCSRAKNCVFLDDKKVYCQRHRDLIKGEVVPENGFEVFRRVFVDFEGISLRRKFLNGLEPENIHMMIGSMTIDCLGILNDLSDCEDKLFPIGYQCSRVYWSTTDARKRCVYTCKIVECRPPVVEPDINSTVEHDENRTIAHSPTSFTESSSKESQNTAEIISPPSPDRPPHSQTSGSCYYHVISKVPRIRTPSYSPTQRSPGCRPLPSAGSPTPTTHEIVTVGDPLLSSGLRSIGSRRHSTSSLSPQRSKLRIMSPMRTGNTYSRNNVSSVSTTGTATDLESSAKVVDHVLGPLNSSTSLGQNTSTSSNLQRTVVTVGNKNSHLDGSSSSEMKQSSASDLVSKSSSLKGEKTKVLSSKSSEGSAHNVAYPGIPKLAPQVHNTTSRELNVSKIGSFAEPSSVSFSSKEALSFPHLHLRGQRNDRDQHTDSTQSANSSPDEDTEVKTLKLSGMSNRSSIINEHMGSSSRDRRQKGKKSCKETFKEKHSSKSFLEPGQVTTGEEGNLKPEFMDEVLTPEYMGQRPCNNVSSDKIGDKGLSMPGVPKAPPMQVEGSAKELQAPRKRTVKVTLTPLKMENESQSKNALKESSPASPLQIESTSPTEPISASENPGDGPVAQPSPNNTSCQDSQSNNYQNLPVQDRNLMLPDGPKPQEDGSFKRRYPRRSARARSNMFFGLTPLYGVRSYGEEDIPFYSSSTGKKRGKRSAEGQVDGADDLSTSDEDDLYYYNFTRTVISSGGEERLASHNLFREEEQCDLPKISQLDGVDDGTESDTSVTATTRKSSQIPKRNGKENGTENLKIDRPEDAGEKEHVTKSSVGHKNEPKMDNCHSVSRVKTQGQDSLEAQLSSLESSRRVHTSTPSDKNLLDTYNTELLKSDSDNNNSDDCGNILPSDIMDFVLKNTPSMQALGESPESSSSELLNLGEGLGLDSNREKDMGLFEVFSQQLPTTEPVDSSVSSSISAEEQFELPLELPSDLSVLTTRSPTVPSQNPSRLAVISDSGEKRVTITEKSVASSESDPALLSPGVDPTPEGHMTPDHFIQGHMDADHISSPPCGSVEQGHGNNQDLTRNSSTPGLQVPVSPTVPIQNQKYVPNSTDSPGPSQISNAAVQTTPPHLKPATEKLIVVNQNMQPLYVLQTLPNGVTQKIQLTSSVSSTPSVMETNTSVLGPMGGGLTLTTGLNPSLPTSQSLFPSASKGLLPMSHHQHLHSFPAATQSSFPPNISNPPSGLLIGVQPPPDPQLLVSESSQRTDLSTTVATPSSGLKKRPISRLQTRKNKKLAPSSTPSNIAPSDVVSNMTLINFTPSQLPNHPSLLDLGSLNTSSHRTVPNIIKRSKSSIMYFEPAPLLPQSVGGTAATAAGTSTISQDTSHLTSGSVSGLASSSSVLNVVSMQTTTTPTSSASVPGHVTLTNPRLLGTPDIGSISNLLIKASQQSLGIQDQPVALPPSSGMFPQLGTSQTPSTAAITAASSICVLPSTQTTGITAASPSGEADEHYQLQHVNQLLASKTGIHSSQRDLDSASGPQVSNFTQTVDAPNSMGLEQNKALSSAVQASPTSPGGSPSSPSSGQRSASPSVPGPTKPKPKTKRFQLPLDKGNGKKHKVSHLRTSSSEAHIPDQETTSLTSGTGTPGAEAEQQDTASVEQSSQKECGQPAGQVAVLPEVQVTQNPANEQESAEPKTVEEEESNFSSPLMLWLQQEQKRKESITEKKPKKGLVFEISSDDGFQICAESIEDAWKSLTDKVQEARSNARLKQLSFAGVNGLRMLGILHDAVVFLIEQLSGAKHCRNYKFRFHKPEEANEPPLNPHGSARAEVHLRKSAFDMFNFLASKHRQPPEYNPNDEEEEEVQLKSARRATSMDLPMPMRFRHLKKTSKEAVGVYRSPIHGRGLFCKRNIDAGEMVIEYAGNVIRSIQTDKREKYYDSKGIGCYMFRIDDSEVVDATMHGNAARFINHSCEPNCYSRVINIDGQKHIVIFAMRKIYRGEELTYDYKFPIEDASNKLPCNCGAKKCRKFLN
#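 Steps: dispense CXXC domain solution (7 uM) → pin compounds or unlabeled HOX-A9 DNA control → 5 min ambient → add FLSN-HOX-A9 solution (50 nM) → spin → 30 min ambient → fluorescence polarization. Tris pH 7.5/NaCl/DTT/BSA buffer.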
# CtBP-E1A inh = inhibitors of CtBP/E1A interaction; AlphaScreen GST-E1A/His-CtBP binding, 1536-well; active compounds read low; activity change, % (no concentration beside the values); 340,000 compounds, 0.49% hits; note: % is set by controls: 0 for no effect and ±100 for the full control effect
#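 Homogeneous bead-based format: GST-tagged E1A captured on glutathione donor beads, His-tagged CtBP on nickel acceptor beads; compounds precede bead addition by 2 h at 37 °C.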
# Menin MLL FP TR = displaces Texas Red mutant MLL peptide from human menin. Menin + Texas Red MLL mutant peptide, fluorescence polarization. 270,000 compounds, 0.23% hits. O00255. Potency, µM (doses to about 61.6 µM), without a hit: at the highest dose FP activity change, negative = inhibition, hits mostly inhibitors; active = well fitted inhibition curve with a large enough effect in the polarisation, with a control signal flat, not every such curve was filed as active; inconclusive = small, poorly fitted or top-dose-only effect, or effect the other way, or a change in a side signal; inactive = no such curve, though single readings can be large or run the other way; the % refers to the polarisation; note: potency is the fitted concentration of half-maximal effect; % of control where 0% means no effect
# Active calls of the source: *; ? = inconclusive; . = no result shown; ! = not confirmed by another sample; [ ] = remark or other dose. In the library only some 0.83% were active in any assay of this set; here they are far more common. Cut-off read from the data, not from the text of the source, unless noted: active = activity change below about -65%; inconclusive = mostly about -30% to -63%; inactive = weaker than that.
SMILES,Six1-Eya2 inh,GLS inh,Menin MLL FP FL,MLL CXXC-DNA inh,CtBP-E1A inh,Menin MLL FP TR
CCC(C)[C@@H](N)C(=O)N/N=C/c1cccc2nccnc12 (some centres undefined),-87*,4%,0,15%,-71*,.
CCN(CC)c1ccc(N=C2C(=O)Nc3ccccc32)cc1,-28,?,0,-2%,?,22µM*
Cc1ccccc1NC(=O)CCC(=O)OCC(=O)c1ccc(-c2ccccc2)cc1,-1,-1%,-1,-16%,0,35µM*
O=C(CCNC(=O)c1ccccc1)OCC(=O)c1cccc(Cl)c1,7,0%,3,4%,-2,1%
COc1cc(C(C#N)N2CCC(c3ccccc3)=N2)ccc1O (centres undefined),4,10µM*,0,36%,1,.
CCN1C(C)=C(C(=O)OC)C(c2ccccc2)N2C(=O)[C@@]3(C(=O)OC)O[C@@]12C1C(=O)N(c2ccccc2)C(=O)C13 (some centres undefined),.,.,1[11.7 µM],.,.,2%[11.7 µM]
COc1ccc(/C=N/NC(=O)c2ccn[nH]2)cc1Cn1nc(C)c([N+](=O)[O-])c1C,-2,-1%,0,-8%,.,.
O=C(N/N=C/c1ccccc1O)c1ccc2c(c1)OCO2,?,-1%,2,236%,-78*,?
COc1cccc(NC(=O)CN2C(=O)CSc3ccc(S(=O)(=O)N4CCCC4)cc32)c1,.,-12%,.,.,.,.
CCS(=O)(=O)NCC(c1cccnc1)N1CCN(c2ccccc2)CC1 (centres undefined),7,25%,2,4%,0,12%
Cc1nc2c([nH]1)c(=O)n(C)c(=O)n2Cc1ccco1,.,-5%,?,9%,.,16µM*!
COc1ccc(NC(=O)c2c(-c3ccccc3)c(-c3ccccc3)nn(C)c2=O)c(OC)c1,.,12%,.,.,.,.
CO[C@@]1(NC(=O)CSCC#N)C(=O)N2C(C(=O)O)=C(CSc3nnnn3C)CS[C@@H]21,-20,11µM*,0,2%,9,6%
O=C(O)C[C@@H]1C(=O)O[C@@H]2C(COC(=O)c3cc(O)c(O)c(O)c3)O[C@@H](OC(=O)c3cc(O)c(O)c(O)c3)[C@@H](OC(=O)c3cc(O)c(O)c4c3[C@H]1[C@H](O)C(=O)O4)[C@H]2OC(=O)c1cc(O)c(O)c(O)c1 (some centres undefined),.,.,12,28µM*,.,.
CS(=O)(=O)N1CCC2(CC1)CN(c1ccc(-c3ccccc3)cc1)C2,.,.,2,.,.,?
O=C(NCc1ccccn1)c1ccc(-c2ccccc2)cc1,2,0%,0,-3%,-22,1%
Cc1ccc(N=Nc2ccc(N)cc2C)c(S(N)(=O)=O)c1,-23,0%,?,?,-15,?
CC(C)(C)NC(=O)[C@H]1CC[C@H]2[C@@H]3CC=C4C=C(C(=O)O)CC[C@@]4(C)[C@H]3CC[C@]12C,.,-2%,.,.,.,.
O=C(NNc1c2ccccc2nc2ccccc12)c1ccc(O)cc1,?,23%,4,?,-75*,?
CCOc1ccc(-n2c(=S)sc3c(=O)[nH]c(SCC(=O)N4CCC(C)CC4)nc32)cc1,-3,7.1µM*,4,1%,1,?
CO/N=C(/C)CCC(=O)OC[C@@H]1O[C@H](c2ccccc2)C=C[C@@H]1Oc1ccc(OC)cc1,.,.,0[11.7 µM],.,.,-7%[11.7 µM]
O=C1CC(N(CCc2ccccc2)C(=S)Nc2cc(Cl)ccc2Cl)C(=O)N1c1c(Cl)cccc1Cl (centres undefined),-5,-6%,1,6%,-2,10µM*
Cc1cc(/C=N/NC(=O)c2cccc(N(C)C)c2)c(C)n1-c1cc(C(=O)O)cc(C(=O)O)c1,-67*,-1%,13,0%,?,-7%
c1ccc(-c2nnc(CN3CCCc4ccccc43)o2)cc1,-2,-15%,?,-4%,5,-5%
O=C(CCS(=O)(=O)c1ccc(F)cc1)Nc1nc(-c2ccccn2)cs1,-76*,0%,-2,0%,.,-1%
SMILES,Six1-Eya2 inh,GLS inh,Menin MLL FP FL,MLL CXXC-DNA inh,CtBP-E1A inh,Menin MLL FP TR
O=C1CCCN1CCCNC(=S)Nc1ccc(Nc2ccccc2)cc1,-6,18µM*,6,-3%,-3,1%
O=C(NNc1c2ccccc2nc2ccccc12)c1cccc(O)c1,-65*,22%,-1,?,-77*,?
CCOc1cc(/C=N/NC(=O)CN(CCc2ccccc2)S(=O)(=O)c2ccc(NC(C)=O)cc2)ccc1O,-75*,?,2,?,0,25%
NC(=O)N=Nc1c2[nH]c3ccccc3nc-2c2ccccc12,?,0%,4,-18%,-69*,.
Cc1[nH]c(=O)[nH]c(=O)c1/C=N/NC(=O)[C@@H](NC(=O)OC(C)(C)C)C(C)C,-13,3%,1,7%,-25,-1%
COc1ccc(S(=O)(=O)n2nc(-c3ccco3)nc2NCc2ccc(OC)c(OC)c2)cc1,.,6%,.,.,.,.
O=C(O)c1ccc(-n2cccc2/C=C2/SC(=O)N(CC(=O)N3CCCC3)C2=O)cc1,?,16µM*,?,-2%,1,3%
Cc1nc2ccc(C(=O)c3ccccc3)cc2[nH]1,-6,-13%,0,2%,5,-1%
Cc1cccc(-c2nnc(SCC(=O)NC3CCCCC3)o2)c1,.,-1%,.,.,.,.
Cc1ccc(-c2c(CN3CCN(c4cccc(C(F)(F)F)c4)CC3)csc2C)cc1,.,-1%,.,.,.,.
Cc1cc(/C=N/n2c(COc3ccccc3)nc3ccccc3c2=O)c(O)c([N+](=O)[O-])c1,-88*,7%,14,19%,-80*,?
C(=N\Nc1nc2ccccc2[nH]1)/c1cccc2cccnc12,-84*,2%,3,?,.,.
CC(=O)OCCNc1cc(N2CCN(C)CC2)c2noc3c2c1C(=O)c1ccccc1-3,-29,6%,?,?,?,?
CCCCNc1nc(=S)[nH]c2cc(OC)c(OC)cc12,-91*,?,0,-2%,-93*,21%
FC(F)(F)c1cccc(NC(=S)NNC(=S)Nc2cccc(C(F)(F)F)c2)c1,.,.,-1,3%,.,.
Cc1ccc(O)c(CNc2cccc3cccnc23)c1,-22,-29%,4,8%,?,?
O=C(O)c1c(Cl)c(Cl)c(Cl)c(Cl)c1-c1c2cc(I)c(=O)c(I)c-2oc2c(I)c(O)c(I)cc12,.,14µM*,?,?,.,?
NC(=O)c1sc2nc3c(c(-c4ccco4)c2c1N)CCC3,-71*,11%,1,0%,-7,-2%
O=C(N/N=C/c1cc(Br)cc(Br)c1O)c1cccc(S(=O)(=O)N2CCOCC2)c1,-70*,-5%,?,?,-94*,.
CCOc1ccc(NC(=O)NCc2ccccn2)cc1,0,9%,1,-3%,7,-15%
CC(=NNC(=S)N1CCCCC1)c1cccc(C)n1,-91*,27%,.,.,0,.

# Screening results from PubChem BioAssay.
